From PubChem BioAssay
This is one part of a sample in which hits are shown more often than they occur.
Mac1 fbg inh: inhibitors of human CD11b/CD18 binding to fibrinogen; P05107+P11215; K562 CD11b/CD18 adhesion to fibrinogen, ATPlite luminescence; Mn2+ added to activate the integrin; inhibition, % at 10 µM; actives 0.54% (n = 93,000); AID 1497;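 active means primary inhibition of 50% or more at 10 µM, then 40% or more on retest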
CD11b adhes enh: CD11b/CD18-fibrinogen binding enhancement; P05107+P11215; K562 CD11b/CD18 adhesion to fibrinogen, ATPlite luminescence; activation, % at 10 µM; actives 0.07% (n = 93,000); AID 1499;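 active means 10 µM primary screen giving 50% or more activity, confirmed by 40% or more on retest at that dose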
Cav32 inh: blocks human Cav3.2 T-type calcium channel; actives 4% (n = 100,000); Cav3.2-expressing cells, Fluo-4 calcium fluorescence FDSS; stronger effect = lower value; O95180; B-score at 10 µM;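 active means single-dose well whose peak fluorescence ratio is a statistical outlier from its plate by either plate-standardised score or position-corrected B-score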
Ecoli WT expand: E. coli BW25113 growth inhibition, expanded screen; OD600 absorbance; growth inhibition, % at 100 µM; actives 0.15% (n = 98,000);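 active means growth inhibition above about 50% at one test dose, limit read from the data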;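 further: growth measured after 20 h incubation at 37 °C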
Starred values were filed as active, the others as inactive; . = not tested or not shown.

SMILES | Mac1 fbg inh | CD11b adhes enh | Cav32 inh | Ecoli WT expand
O=S(=O)(c1cc(Cl)cc(Cl)c1)N1CCCC1c1nc2ccccc2s1 (centres undefined) | . | . | 0.77 | -1
CCn1cc(C(=O)NCc2ccc3c(c2)OCO3)c(=O)c2cc(F)c(N3CCN(C)CC3)cc21 | -4 | -3 | 1.6 | 100*
CCn1c(=O)c(C(=O)Nn2c(C)nc3ccccc3c2=O)c(O)c2ccccc21 | -1 | -1 | -6.1* | 3
CC(C)(Oc1ccc(Cl)cc1)C(=O)OCC(=O)Nc1ncc(Cl)cc1Cl | . | . | -6.9* | -9
O=C(Nc1cccc(C(F)(F)F)c1)c1ccc2nc(-c3ccco3)c(-c3ccco3)nc2c1 | 9 | -4 | -4.8* | -12
CCn1c(N2CCN(C(=S)NCCc3ccccc3)CC2)nc2ccccc21 | 5 | 3 | -3.2 | -14
CC(=O)c1c(C)[nH]c(C(=O)OCCCCN2C(=O)c3ccccc3C2=O)c1C | 49 | -5 | -2.3 | -11
Cc1ccc(-c2[nH]c3ccccc3c2SCCNC(=O)c2ccc(S(=O)(=O)N3CCOCC3)cc2)cc1 | . | . | -0.72 | .
CCCCn1c(CCC)nc([N+](=O)[O-])c1Sc1ccc(Cl)cn1 | . | . | -9* | .
Cc1ccc(C(C(=O)NC2CCCCC2)N2CCOCC2)cc1 (centres undefined) | -7 | 1 | 0.68 | 6
CCOc1ccc(NC(=O)CSc2nnc(C(C)C)n2CC)cc1 | . | . | 0.2 | .
CCOC(=O)Cc1csc(NC(=S)NC(=O)c2ccc(C)cc2)n1 | 2 | 8 | . | .
Cc1c(NC(=O)COC(=O)C(c2ccc(Cl)cc2)C(C)C)c(=O)n(-c2ccccc2)n1C (centres undefined) | 4 | 2 | -1.1 | -2
CCOC(=O)CN(C(=O)CSc1nnc(Cc2ccccc2)n1-c1ccc(C)cc1)c1ccccc1 | . | . | -8.4* | .
CCC(C)(C)n1nnnc1C(c1ccc(C)cc1)N(Cc1ccco1)Cc1cccs1 (centres undefined) | -1 | -1 | -5.8* | -13
O=C(Cn1c(-c2cscn2)nc2ccccc21)Nc1ccc2ccccc2c1 | . | . | -4.8* | -7
CCOC(=O)c1c(C)[nH]c(C)c1C(=O)Cn1nnc(-c2ccccc2C)n1 | . | . | -10* | -18
Clc1ccc2c(c1)C(c1cccs1)=NNC(c1cccnc1)=N2 | . | . | . | 7
CCCCCCn1c(C(C)NC(=O)c2ccco2)nc2ccccc21 (centres undefined) | 0 | 3 | -10* | 10
CCOC(=O)C(C(=O)Nc1nc2ccccc2s1)C1CCCCC1 (centres undefined) | . | . | -7.8* | 4
CC(=O)NC1CCCN(O)C(=O)/C=C(\C)CCOC(=O)C(NC(C)=O)CCCN(O)C(=O)/C=C(\C)CCOC(=O)C(NC(C)=O)CCCN(O)C(=O)/C=C(\C)CCOC1=O (centres undefined) | . | . | -0.29 | .
O=C(CSCc1ccccc1)N1CCN(Cc2ccc3c(c2)OCO3)CC1 | . | . | -0.018 | .
CCCCNc1c2c3c(cccc3n(C)c1=O)C(=O)c1ccccc1-2 | . | . | -5.2* | -26
CC1(C)[C@@H](O)CC[C@]2(C)C3C(O)C=C4[C@H]5C[C@@](C)(C(=O)O)CC[C@]5(C)CC[C@]4(C)[C@]3(C)CC[C@@H]12 (some centres undefined) | . | . | -1.6 | .
O=C(NC1CC1)C1=C[C@H](c2coc3ccccc3c2=O)C[C@H](OCc2ccc(CO)cc2)O1 | . | . | 0.34 | .
SMILES | Mac1 fbg inh | CD11b adhes enh | Cav32 inh | Ecoli WT expand
O=C(Nc1ccc(Cl)cc1)OCCn1nnnc1C(c1ccccc1Cl)N1CCOCC1 (centres undefined) | . | . | -6.9* | 15
Cc1ccc(C(=O)NCCSc2ccc(Cl)cc2)cc1[N+](=O)[O-] | . | . | -5.8* | -12
O=c1cc(-c2ccccc2)nc2nc(SCc3ccccc3)[nH]n12 | -4 | -2 | -4.6* | -8
O=C(CCn1c(=O)[nH]c2ccccc2c1=O)N1CCN(c2ccc(Cl)cc2)CC1 | -3 | 1 | -0.66 | -5
Cc1ccc(C(=O)C(OC(=O)CN2C(=O)c3ccccc3C2=O)c2ccccc2)cc1 (centres undefined) | -9 | 1 | -5.9* | -13
O=C(c1ccco1)N1CCN(c2ccc(Cl)c(Cl)c2)CC1 | . | . | -4.1* | .
CCCCn1nnnc1SCC(=O)N1CCOCC1 | -40 | 0 | 0.022 | -2
COc1cccc(-c2nc(-c3ccc(NC(=O)c4cccnc4)cc3)no2)c1 | -12 | 9 | -0.16 | -6
Cc1ccc(CN2[C@@H](CC(C)C)COCCS2(=O)=O)cc1 | . | . | -0.35 | .
CN(Cc1ccccc1)S(=O)(=O)c1ccc(NS(=O)(=O)Cc2ccccc2)cc1 | -12 | -2 | -3.8* | -27
CCc1c(C)nc(Nc2nc(C)c3ccc(OC)cc3n2)[nH]c1=O | -43 | 0 | 1.1 | -12
